# In PubChem BioAssay (NCI):
# This is part of a sample that, as a whole, favours compounds with a hit. Of some 83,000 tested, about 20% had one in any assay.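 A percent growth of 40 corresponds to 60% growth inhibition; 0 means no net growth; -100 means all cells died. Active threshold: below 10.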 A number with no mark means an inactive call. Calls of active or inactive are those of the source.
# Tested on: MDA-MB-435 melanoma
# Test: NCI-60 one-dose screen, 48 h (100 = growth as untreated, 0 = no growth, -100 = all killed)
# Details: 10 µM unless noted
# Experimental: Growth inhibition of the MDA-MB-435 human Melanoma tumor cell line is measured as a screen for anti-cancer activity. Cells are grown in 96 well plates and exposed to the test compound for 48 hours. Compounds are tested at a single concentration, which is 10^-5 M for most compounds. The reported endpoint is percent growth (GI% or GIPRCNT), where numbers from 0 - 100% represent growth inhibition, and numbers from -100% - 0 represent cell death. For example, a value of 40 represents 60% growth inhibition. A value of 0 means no net growth occurred over the course of the experiment. A value of -40 indicates 40% of cells at the beginning of the experiment died by the end of the experiment. A value of -100 means all cells are dead at the end of the experiment.
# NCI-60 Human Tumor Cell Lines Screen was performed using the standard one-dose NCI protocol, which is described in more detail at https://dtp.cancer.gov/discovery_development/nci-60/default.htm.
# Compounds with GIPRCNT values below 10 were considered active. Activity score was based on GIPRCNT using the following formula: […]
# Score is 0 for GIPRCNT values of 100 or above, 50 for GIPRCNT values of 0, and 100 for GIPRCNT values of -100.
row,Compound,growth
1,Oc1c(Cl)cc(Cl)cc1CNc1nccnn1,99.3%
2,CC[C@@H](C)OC(=O)c1nn(C(C)=O)c2ccccc12,103%
3,CC/C=C\C[C@H](O)C/C=C1/C(=O)C=C[C@@H]1C/C=C\CCCC(=O)NC,15.2%
4,CCOC(=O)c1ccc2c(c1)nc(/C=C/c1ccc(Cl)cc1)n2-c1cc(C(C)(C)C)[nH]n1,62.7%
5,C[C@@H]1CC[C@@H]2[C@@H]1[C@H](OC(=O)/C=C/c1ccccc1)[C@]1(C3CCCCC3)C[C@@H](OC(=O)CO)[C@@]2(C)O1,87.9%
6,CCCCN(CCCC)Cc1c(C)[nH]c2cc(OC)ccc2c1=O,104%
7,COc1cc(-c2cc(-c3nc4ccc(Cl)cc4[nH]3)[nH]n2)cc(OC)c1OC,39.5%
8,CCOC(=O)N1CCN(c2nc(Nc3cc(C)[nH]n3)c3ccccc3n2)CC1,14%
9,CCC(C)[C@@H]1NC(=O)[C@@H]2CCCN2C(=O)[C@H](Cc2ccccc2)NC(=O)[C@@H]2CCCN2C(=O)[C@H](Cc2ccccc2)NC(=O)[C@@H]2CCCN2C(=O)[C@H](Cc2ccccc2)NC1=O (stereo not given in full),112%
10,Cn1c2c(Cl)c(Cl)ccc2c2ccn3c(=O)c4ccccc4nc3c21,98.3%
11,COc1c2ccccc2c(OC)c2[nH]c(=O)ccc12,-67.2% (active)
12,CN1C2CCC1/C(=C\c1ccc(Cl)cc1)C1=C2[C@@H](c2ccc(Cl)cc2)C(C#N)=C(N)O1 (stereo not given in full),91.5%
13,CCN(CC)CCCNc1cccc2c(SCc3ccccc3)ccnc12,-27.9% (active)
14,O=C1/C(=C\c2cn(C(=O)c3ccc(Cl)cc3)c3ccccc23)c2ccccc2N1c1c(Cl)cccc1Cl,116%
15,COc1ccc(/C=c2/c(=O)[nH]c3nc4sc(C)c(C)c4c(=O)n23)cc1,86.8%
16,CCCCN(CCCC)CCC(C)(O)c1cc2ccccc2c2ccccc12 (stereo not given),83.9%
17,Cc1ccc(Nc2nc(N)nc(Nc3ccc4ccccc4c3)n2)cc1,16.6%
18,NS(=O)(=O)c1ccc(-n2ncc3c(=O)[nH]c(CN4CCN(c5cc6c(cc5F)c(=O)c(C(=O)O)cn6C5CC5)CC4)nc32)cc1,99.9%
19,O=C(CN1CCN(c2cc3c(cc2F)c(=O)c(C(=O)O)cn3C2CC2)CC1)Nc1cc(=O)[nH]c(=O)[nH]1,102%
20,COc1cccc(-c2nc3sccn3c2-c2ccnc(NCCCNS(=O)(=O)c3ccc(Cl)cc3)c2)c1,38.4%

row,Compound,growth
1,C#Cc1nc(Nc2cc(C)[nH]n2)c2ccccc2n1,-75.5% (active)
2,COc1ccc(C(=O)COc2ccc(/C=C3\Oc4ccc(Cl)cc4C3=O)cc2)cc1,106%
3,CCCCCCCCCC(=O)Oc1ccc(/C(=C(/C)Cc2cccc(OC)c2)c2ccc(OCCN(C)C)cc2)cc1,103%
4,CC(=O)C1=C(O)C=C2Oc3c(C(=O)/C=C/c4cc(Cl)cc(Cl)c4)c(O)c(C)c(O)c3[C@]2(C)C1=O,-42.2% (active)
5,O=[N+]([O-])c1cccc(-c2nc3sccn3c2-c2ccnc(NCCNS(=O)(=O)c3ccc(C(F)(F)F)cc3)n2)c1,20.7%
6,Cc1cc(=O)oc2cc(Oc3nc(-c4ccc(Cl)cc4)cn4c(-c5ccc(Cl)cc5)cnc34)ccc12,75.5%
7,CCN(C(=O)CN1CCN(c2cc3c(cc2F)c(=O)c(C(=O)O)cn3CC)CC1)c1nc(-c2ccccc2)cs1,-13.9% (active)
8,O=C(CO[N+](=O)[O-])Nc1ccc(C(=O)/C=C/c2ccc3c(c2)OCO3)cc1,62.6%
9,CCCCCCCCCCCCCCCCCCSC1=CC(=O)C(OC)=C(OC)C1=O,68.2%
10,CN1CCN(Cc2ccc(NC(=O)c3[nH]ncc3Nc3ncnc4[nH]ccc34)cc2)CC1,8.18% (active)
11,CCCCCCCCCCCCCCCC(=O)OCC1OC(n2cnc3c(=S)nc(N)[nH]c32)C(OC(=O)CCCCCCCCCCCCCCC)C1OC(=O)CCCCCCCCCCCCCCC (stereo not given),59.3%
12,CC(=O)CC(C)(C)c1ccc(Cl)cc1,104%
13,C[C@@H]1CCC2=C(CCC[C@]2(C)C(=O)O)[C@@]1(C)CCc1ccoc1,107%
14,O=C([C@@H](COCc1ccccc1)N1C(=O)[C@@H](N2C(=O)OC[C@@H]2c2ccccc2)[C@H]1/C=C/c1ccccc1)N1CCC(CCN2CCCCC2)CC1,97.7%
15,CS(=O)(=O)c1ccc(-c2cnc3ccc(-c4cccc(S(C)(=O)=O)c4)nn23)cc1,49.6%
16,OCC1C2C=CC(C2)C1CO (stereo not given),109%
17,COc1ccc(CN(c2ccc(C)cc2)C2OC(=O)c3ccccc32)cc1OC (stereo not given),100%
18,O=S(=O)(NCCCNc1cc(-c2cn(-c3ccccc3)nc2-c2ccccc2)ccn1)c1ccc(C(F)(F)F)cc1,50%
19,COc1ccc(-c2cc(-c3cccnc3)nc3sc4c(=O)n(-c5ccc(C)cc5)cnc4c23)cc1OC,98.7%
20,CCc1ccc(C(c2ccc(CC)cc2)C(Cl)(Cl)CCl)cc1,102%
